Results on two sequences are retold here after patent publication US20040191812, “Target-dependent transcription using deletion mutants of N4 RNA polymerase” (published 2004).

Assay [1] addresses T1, N4 mini-vRNAP (His-tagged) (Bacteriophage N4, UniProt Q859P9 SEQ:34-1143).
T1 chain: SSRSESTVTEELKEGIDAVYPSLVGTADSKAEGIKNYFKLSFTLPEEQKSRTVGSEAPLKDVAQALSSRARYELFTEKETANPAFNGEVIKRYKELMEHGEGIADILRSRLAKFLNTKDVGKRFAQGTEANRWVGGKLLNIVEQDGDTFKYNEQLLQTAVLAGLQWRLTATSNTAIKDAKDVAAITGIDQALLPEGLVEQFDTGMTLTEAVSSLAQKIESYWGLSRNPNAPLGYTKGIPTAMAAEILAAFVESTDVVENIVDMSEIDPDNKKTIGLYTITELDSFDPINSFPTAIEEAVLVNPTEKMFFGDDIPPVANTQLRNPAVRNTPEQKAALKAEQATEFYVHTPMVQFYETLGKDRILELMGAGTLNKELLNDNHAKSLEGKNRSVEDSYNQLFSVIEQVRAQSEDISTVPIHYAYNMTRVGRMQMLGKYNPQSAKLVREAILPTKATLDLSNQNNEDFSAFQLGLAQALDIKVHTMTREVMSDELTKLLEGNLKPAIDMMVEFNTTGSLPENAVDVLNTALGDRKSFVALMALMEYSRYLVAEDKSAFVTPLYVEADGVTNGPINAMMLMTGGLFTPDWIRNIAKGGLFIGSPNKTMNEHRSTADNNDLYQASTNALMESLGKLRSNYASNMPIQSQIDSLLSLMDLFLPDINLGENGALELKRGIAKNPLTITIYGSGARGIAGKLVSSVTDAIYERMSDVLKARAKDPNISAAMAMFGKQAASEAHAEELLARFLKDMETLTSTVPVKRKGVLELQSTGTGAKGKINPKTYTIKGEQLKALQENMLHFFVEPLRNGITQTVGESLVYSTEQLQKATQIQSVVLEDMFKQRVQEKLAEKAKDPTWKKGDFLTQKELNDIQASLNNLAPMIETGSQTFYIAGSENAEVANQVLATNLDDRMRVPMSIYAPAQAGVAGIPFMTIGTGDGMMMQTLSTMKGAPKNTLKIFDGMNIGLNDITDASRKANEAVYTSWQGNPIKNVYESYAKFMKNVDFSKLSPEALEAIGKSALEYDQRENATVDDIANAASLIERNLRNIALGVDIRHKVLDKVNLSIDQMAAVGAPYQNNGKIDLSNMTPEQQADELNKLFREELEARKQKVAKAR
The experiment in a line: filter; two orders of magnitude reduction. The following applies: tags: N-terminal hexahistidine (pBAD); label: 32P end-label; hairpin, 8 bp stem; ssDNA; [none].

The target in assay [2] is T1, N4 mini-vRNAP (His-tagged). The experiment in a line: filter; further one order of magnitude reduction. The following applies: tags: N-terminal hexahistidine (pBAD); label: 32P end-label; hairpin; ssDNA; [none].

On to TCCAAAAGAAGCGGAGCTTCTTT, for which the binding signal in assay [1] was ~100 fold lower affinity than wild type. As to TCCAAAAGAAGCGGAGCTTCTTTTG, the binding signal in assay [2] was ~1000 fold lower affinity than wild type.
